Test [1] has as its target Albumin (Bos taurus) (UniProt P02769). As to the kind of experiment: compounds binding labelled BSA control protein – biochemical, small-molecule microarray, Alexa647 label, 635/667 nm fluorescence, artefact control for SMM control protein annotation, profiling panel (AID 1118).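 Further: score merges 667 nm emission intensity and signal-to-noise per printed compound spot.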 To be noted: BSA-A647 binding, fluorescence 635 nm, higher = more signal.
The nature of test [2]: probe aXIP binding to arrayed compounds – biochemical, NeuroSMM set, 635/667 nm fluorescence, primary screen (AID 1119).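 Further: probe is the protein aXip251-270 applied at 1 µg/mL to compound-printed slides; binding of probe to printed compounds measured as 667 nm fluorescence plus signal to noise.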 To be noted: small-molecule microarray, higher = more signal, called active from +8 up or from −8 down.
Test [3] can be described thus: probe aNOTCH3 binding on compound microarray – biochemical, small-molecule microarray, 635/667 nm fluorescence, primary screen (AID 1120).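 Further: probe is a biotin-tagged antibody raised against NOTCH3 rather than NOTCH3 protein; score merges spot fluorescence near 667 nm with spot signal to noise.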 The note with it: higher = more signal.
A short description of test [4]: probe aNOTCH2 binding on compound microarray – biochemical, small-molecule microarray, 635/667 nm fluorescence, primary screen (AID 1121).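 Further: score merges feature fluorescence read at 667 nm with its signal to noise.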 The note with it: higher = more signal.
The target in test [5] is Carbonic anhydrase 2 (Homo sapiens) (UniProt P00918). The test is described as follows: compounds binding carbonic anhydrase 2 – biochemical, small-molecule microarray, Alexa647-labelled CAII, profiling panel (AID 1122). To be noted: CAII-A647 binding fluorescence, higher = more signal.
Test [6] in a line: COS7 lysate on small-molecule microarray, probe aHis, 635 nm (AID 1123).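 Further: z-score combines 667nm fluorescence intensity with signal-to-noise per printed compound spot.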 To be noted: COS7 cell lysate, fluorescence, higher = more signal.
Test [7] can be described thus: probe aLAP1 signal on lysate-treated microarray – cell lysate, small-molecule microarray, COS7 lysate, primary screen (AID 1124).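 Further: lysate comes from COS7 cells expressing LAP1 and is applied at 0.3 µg/mL; score merges spot fluorescence near 667 nm with signal-to-noise over triplicate slides.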 The note with it: probe aLAP1, fluorescence, higher = more signal.
For test [8], the system named is Sam68 (KHDRBS1). As to the kind of experiment: compounds binding KHDRBS1 protein – biochemical, small-molecule microarray, 635 nm fluorescence, primary screen (AID 1125).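 Further: score merges 667 nm channel intensity with signal to noise over triplicate slides.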 To be noted: higher = more signal.
Test [9] relates to Chordin-like protein 2 (CHRDL2). The test is described as follows: compounds binding chordin-like 2 – biochemical, small-molecule microarray, 635 nm fluorescence, primary screen (AID 1126).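 Further: printed compound slides probed with Chrdl2 protein at 4 µg/mL for 1 h at 4 C; score merges 667 nm emission intensity with signal to noise over three replicate slides.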 The note with it: fluorescence 635 nm, higher = more signal.
The target in test [10] is Concanavalin-A (Canavalia ensiformis) (UniProt P02866). The test is described as follows: compounds binding concanavalin A lectin – biochemical, small-molecule microarray, Alexa647 label, 635 nm, artefact control for SMM control protein annotation, primary screen (AID 1127).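 Further: z combines 667 nm emission intensity with signal-to-noise across three replicate slides.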 To be noted: ConA-A647 binding fluorescence, higher = more signal.
The nature of test [11]: compounds binding Alexa647 anti-His antibody – biochemical, small-molecule microarray, 635 nm fluorescence, artefact control for SMM control protein annotation, primary screen (AID 1128).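 Further: score merges feature fluorescence with signal-to-noise for each printed compound spot.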 The note with it: higher = more signal.
In test [12] the test system is Human papillomavirus type 1a E7 protein (residues 1-88). The test is described as follows: HPV1a E7 small-molecule binders, primary screen, biochemical, small-molecule microarray, residues 1-88, 635 nm (AID 1129). The note with it: small-molecule microarray binding, fluorescence 635 nm; higher = more signal.
Test [13] concerns the target Focal adhesion kinase 1 (Homo sapiens) (UniProt Q05397). The test is described as follows: PTK2 protein binding on printed compound slides – biochemical, small-molecule microarray, 635/667 nm fluorescence, BSA, DTT, primary screen (AID 1130).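 Further: composite of spot emission at 667 nm and signal to noise over triplicate slides.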 The note with it: 635 nm fluorescence, higher = more signal.
Test [14] concerns Fibrinogen (Alexa647-labelled). The test is described as follows: Alexa647-fibrinogen binding to printed small molecules – biochemical, small-molecule microarray, 635/667 nm fluorescence, artefact control for SMM control-protein annotation, profiling panel (AID 1131).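 Further: z-score merges 667 nm fluorescence with per-spot signal-to-noise over triplicate slides.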 The note with it: fibrinogen-A647 binding fluorescence, higher = more signal.
The target of test [15] is Follistatin (Homo sapiens) (UniProt P19883). As to the kind of experiment: FST protein binding to printed compounds – biochemical, small-molecule microarray, 635/667 nm fluorescence, primary screen (AID 1132). The note with it: 635 nm fluorescence, higher = more signal.
In test [16] the target is Fibroblast growth factor 2 (Homo sapiens) (UniProt P09038). The test is described as follows: basic fibroblast growth factor binding to printed compounds – biochemical, small-molecule microarray, 635/667 nm fluorescence, primary screen (AID 1133). To be noted: FGF2, fluorescence 635/667, higher = more signal.
Test [17] is described as follows: JC-1 mitochondrial potential readout, lung cancer cells – cell-based, A549, JC-1 fluorescence, basal, 24 h, 100 nL, profiling panel (AID 1138).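 Further: A549 lung adenocarcinoma cells under basal conditions with no added stimulus; test concentration not given here.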 The note with it: higher = more signal.
The test system of test [18] is Lefty1. As to the kind of experiment: Lefty1 protein binding to printed compounds – biochemical, small-molecule microarray, 635/667 nm fluorescence, primary screen (AID 1139). The note with it: fluorescence 635/667, higher = more signal.
The test system of test [19] is wheat germ agglutinin (Triticum aestivum), Alexa647-labelled. As to the kind of experiment: Alexa647-WGA lectin binding to printed small molecules – biochemical, small-molecule microarray, 635/667 nm fluorescence, artefact control for SMM control-protein annotation, profiling panel (AID 1140).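 Further: score merges 667 nm feature emission with signal to noise over triplicate slides.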 The note with it: WGA-A647 binding, 635 nm fluorescence, higher = more signal.

Test [20] has as its target Luciferin 4-monooxygenase (Photinus pyralis) (UniProt P08659). As to the kind of experiment: inhibition of purified Photinus pyralis luciferase – biochemical, luminescence, purified enzyme, 2006 set, primary screen (AID 1141).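 Further: cell-free assay with purified firefly luciferase at 100 ng per well in PBS; test concentration not given here.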 To be noted: purified firefly luciferase, SteadyGlo luminescence, 30 min; higher = more signal, called active from +8 up or from −8 down.

Composite z-score, composite Z-score and z-score data for 6 molecules are collected here from PubChem BioAssay.

The source made the active and inactive calls.

Fibroblast growth factor 2 (Homo sapiens), sequence (P09038 whole entry, looked up): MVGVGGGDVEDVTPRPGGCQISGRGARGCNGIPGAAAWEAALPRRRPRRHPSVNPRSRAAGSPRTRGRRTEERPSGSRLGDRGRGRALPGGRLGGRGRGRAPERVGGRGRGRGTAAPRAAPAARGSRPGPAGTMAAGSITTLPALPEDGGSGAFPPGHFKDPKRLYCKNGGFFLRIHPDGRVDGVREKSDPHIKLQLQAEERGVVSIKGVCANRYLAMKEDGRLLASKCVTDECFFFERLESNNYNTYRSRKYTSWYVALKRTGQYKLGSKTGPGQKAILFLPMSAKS
Concanavalin-A (Canavalia ensiformis), sequence (P02866 whole entry, looked up): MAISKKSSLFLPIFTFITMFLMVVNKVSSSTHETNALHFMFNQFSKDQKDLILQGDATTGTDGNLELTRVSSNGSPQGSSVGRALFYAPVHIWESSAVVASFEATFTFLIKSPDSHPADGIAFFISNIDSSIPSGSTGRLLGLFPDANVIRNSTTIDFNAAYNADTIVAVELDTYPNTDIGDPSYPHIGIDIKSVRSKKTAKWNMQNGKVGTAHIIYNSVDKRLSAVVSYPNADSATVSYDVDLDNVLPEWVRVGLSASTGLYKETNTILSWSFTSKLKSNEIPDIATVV
Focal adhesion kinase 1 (Homo sapiens), sequence (Q05397 whole entry, looked up): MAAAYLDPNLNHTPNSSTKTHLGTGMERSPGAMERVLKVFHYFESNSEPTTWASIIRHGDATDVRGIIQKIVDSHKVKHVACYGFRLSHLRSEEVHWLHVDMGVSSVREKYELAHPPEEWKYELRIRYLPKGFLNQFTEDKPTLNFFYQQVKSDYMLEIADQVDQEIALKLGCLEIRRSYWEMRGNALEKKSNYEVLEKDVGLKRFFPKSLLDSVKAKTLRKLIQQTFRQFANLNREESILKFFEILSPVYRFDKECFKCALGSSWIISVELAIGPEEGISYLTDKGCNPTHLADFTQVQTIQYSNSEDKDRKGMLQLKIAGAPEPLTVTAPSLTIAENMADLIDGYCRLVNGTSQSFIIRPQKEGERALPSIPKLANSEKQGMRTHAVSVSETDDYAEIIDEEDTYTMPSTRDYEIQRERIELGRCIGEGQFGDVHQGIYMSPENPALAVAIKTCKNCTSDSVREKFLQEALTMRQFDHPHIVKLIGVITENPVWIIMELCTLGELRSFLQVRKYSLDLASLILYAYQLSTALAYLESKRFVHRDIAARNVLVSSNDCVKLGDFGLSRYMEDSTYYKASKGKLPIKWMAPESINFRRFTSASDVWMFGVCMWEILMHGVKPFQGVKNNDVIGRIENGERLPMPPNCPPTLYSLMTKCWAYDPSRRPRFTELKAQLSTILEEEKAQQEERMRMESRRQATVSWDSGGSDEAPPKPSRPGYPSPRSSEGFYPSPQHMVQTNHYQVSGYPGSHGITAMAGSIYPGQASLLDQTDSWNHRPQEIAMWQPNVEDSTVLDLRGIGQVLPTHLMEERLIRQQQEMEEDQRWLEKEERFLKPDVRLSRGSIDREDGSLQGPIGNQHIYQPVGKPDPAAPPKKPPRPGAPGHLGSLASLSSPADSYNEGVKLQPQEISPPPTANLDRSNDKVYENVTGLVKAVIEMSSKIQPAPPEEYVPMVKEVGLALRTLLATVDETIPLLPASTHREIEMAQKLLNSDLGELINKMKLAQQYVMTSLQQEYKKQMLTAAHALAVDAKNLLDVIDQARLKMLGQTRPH
Albumin (Bos taurus), sequence (P02769 whole entry, looked up): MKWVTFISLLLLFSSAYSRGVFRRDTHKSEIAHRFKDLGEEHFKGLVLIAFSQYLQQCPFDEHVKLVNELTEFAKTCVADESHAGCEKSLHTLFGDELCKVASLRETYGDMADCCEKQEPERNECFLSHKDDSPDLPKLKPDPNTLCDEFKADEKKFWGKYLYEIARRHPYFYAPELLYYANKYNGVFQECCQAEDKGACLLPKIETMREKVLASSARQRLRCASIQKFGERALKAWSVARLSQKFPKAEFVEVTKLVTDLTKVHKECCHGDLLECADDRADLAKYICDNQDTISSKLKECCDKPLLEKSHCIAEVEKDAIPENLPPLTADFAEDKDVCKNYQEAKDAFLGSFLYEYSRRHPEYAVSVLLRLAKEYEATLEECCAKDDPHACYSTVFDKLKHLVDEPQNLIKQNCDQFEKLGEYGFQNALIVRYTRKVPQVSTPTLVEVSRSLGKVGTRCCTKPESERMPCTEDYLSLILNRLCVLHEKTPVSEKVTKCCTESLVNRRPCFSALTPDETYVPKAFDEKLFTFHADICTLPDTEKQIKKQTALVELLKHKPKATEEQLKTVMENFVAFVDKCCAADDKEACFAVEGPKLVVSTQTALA
Luciferin 4-monooxygenase (Photinus pyralis), sequence (P08659 whole entry, looked up): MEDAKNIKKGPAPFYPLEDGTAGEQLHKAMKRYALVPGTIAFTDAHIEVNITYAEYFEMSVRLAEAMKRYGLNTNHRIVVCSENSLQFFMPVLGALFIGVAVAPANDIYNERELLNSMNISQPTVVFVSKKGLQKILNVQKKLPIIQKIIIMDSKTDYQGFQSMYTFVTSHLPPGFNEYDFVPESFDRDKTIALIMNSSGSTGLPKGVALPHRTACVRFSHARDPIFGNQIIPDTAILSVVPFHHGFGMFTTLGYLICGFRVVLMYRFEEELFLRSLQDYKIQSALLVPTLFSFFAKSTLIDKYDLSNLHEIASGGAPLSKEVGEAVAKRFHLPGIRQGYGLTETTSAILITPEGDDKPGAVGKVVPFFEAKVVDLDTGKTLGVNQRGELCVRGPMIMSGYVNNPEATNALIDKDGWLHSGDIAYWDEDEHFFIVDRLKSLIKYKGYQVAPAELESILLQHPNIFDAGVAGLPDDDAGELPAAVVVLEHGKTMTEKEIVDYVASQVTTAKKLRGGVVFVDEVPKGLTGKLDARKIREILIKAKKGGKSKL
Follistatin (Homo sapiens), sequence (P19883 whole entry, looked up): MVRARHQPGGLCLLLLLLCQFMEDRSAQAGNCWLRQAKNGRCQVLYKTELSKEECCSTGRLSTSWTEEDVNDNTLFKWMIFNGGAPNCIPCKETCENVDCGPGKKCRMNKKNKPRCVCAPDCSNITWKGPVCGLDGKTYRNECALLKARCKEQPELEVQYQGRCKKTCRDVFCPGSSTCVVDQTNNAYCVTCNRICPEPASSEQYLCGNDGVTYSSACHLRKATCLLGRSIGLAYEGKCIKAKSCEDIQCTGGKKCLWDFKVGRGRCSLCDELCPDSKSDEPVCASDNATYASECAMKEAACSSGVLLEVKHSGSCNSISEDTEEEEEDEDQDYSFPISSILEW

`CC1CC/C=C\[C@H]2OC34C=CCN(C(C)(C)C)C(=O)[C@H]3N(C(C)CO)C(=O)[C@@H]4C2C(=O)O1` (stereo not given in full): the composite z-score is -0.92 in [1]; -0.122 in test [3]; -0.13 in test [4]; 0.4 in test [5]; -0.187 in test [6]; 0.199 in [7]. The composite z-score was -1.47 in [8]; -0.454 in test [9]; -2.17 in test [10]; -1.63 in test [11]; -2.07 in test [12]; -0.9 in [13]. Further, the composite z-score is -2.02 in test [14]; -0.397 in test [15]; -0.121 in test [16]; -0.248 in test [18]; -1.61 in test [19]. Moreover, the composite Z-score in [2] was -0.0245 (inactive). The z-score was 0.348 in test [17] and -0.694 (inactive) in [20].

As to `NC(=O)NCC#Cc1ccc2c(c1)[C@]1(C(=O)N2)[C@H](c2ccccc2OCCO)N2[C@H](c3ccccc3)[C@H](c3ccccc3)OC(=O)[C@H]2[C@@H]1C(=O)Nc1nc2ccccc2s1`, the composite z-score in test [1] is 0.403; in test [3], 0.288; in test [4] it was -0.123; in [5], 0.237; in test [6], 1.63; in [7], 0.0159. The composite z-score in [8] was 1.07; in test [9], -0.287; in [10], 0.748; in test [11], 0.111; in test [12], 0.844; in test [13], 0.346. For the same molecule, the composite z-score worked out at 0.613 in test [14]; 0.759 in [15]; 0.244 in test [16]; 0.373 in test [18]; 0.89 in test [19]. The composite Z-score in test [2] is 0.105 (inactive). The z-score in test [17] was -2.13; in test [20] it was 0.302 (inactive).

Take `NCCCCCCNC(=O)[C@@H]1C[C@@H]2C(=O)NCC(=O)N2[C@@H]1c1ccc(O)cc1`: the composite z-score in test [1] was 0.741; in test [3], -0.232; in [4], -0.124; in test [5], 0.4; in test [6] it was 0.738; in test [7] it was 0.0946. The composite z-score in [8] was 1.28; in test [9] it was 1.17; in [10], 1.17; in test [11], 1.2; in test [12], 1.14; in [13] it was 0.183. Moreover, the composite z-score in test [14] worked out at 0.971; in [15] it was 1.46; in test [16] it was 1.62; in test [18], 1.63; in test [19], 0.846. Besides, the composite Z-score in [2] was 0.706 (inactive). Besides, the values for the z-score in test [17] and in test [20] were -0.614 and 1.14 (inactive), respectively.

As to `[N-]=[N+]=Nc1ccccc1[C@H]1OC(c2ccc(OCCCO)cc2)=N[C@@]1(CCS(=O)(=O)c1ccccc1)C(=O)NCC(O)CO` (stereo not given in full), the composite z-score in [1] is 0.876; in test [3] it was 0.102; in test [4], -0.0984; in [5] it was 0.718; in test [6], 3.02; in test [7], 0.261. The composite z-score in [8] was 1.33; in test [9], -0.907; in test [10] it was 0.833; in [11], 1.52; in [12] it was 0.94; in test [13], 0.605. Besides, the composite z-score in test [14] is 1.07; in test [15], 1.27; in [16], 0.057; in test [18], -0.0179; in [19], 0.914. The composite Z-score in [2] was -0.0683 (inactive). The z-score in test [17] was 0.233; in [20] it was -9.88 (active).

Turning to `CCC[C@@H]1C[C@@]1(CCC)[C@@H](NC(=O)c1ccccc1)c1cccc(Cl)c1`, the composite z-score in test [1] came to 0.941; in test [3], 1.38; in test [4] it was 0.808; in [5], 0.326; in [6] it was 2.63; in [7], 0.245. Besides, the composite z-score amounted to 1.33 in test [8]; 0.0667 in test [9]; 0.954 in test [10]; 1.52 in test [11]; 1.17 in [12]; 0.535 in test [13]. Further, the composite z-score in [14] was 0.596; in [15], 0.219; in test [16], -0.331; in [18], -0.544; in [19], 1.11. The composite Z-score in test [2] was 0.432 (inactive). For the same molecule, the z-score in test [17] is 0.349; in test [20], 0.841 (inactive).

For the molecule `COc1ccc(C#Cc2ccc3c(c2)[C@]2(C(=O)N3)[C@H](C(=O)NC[C@H](O)c3ccccc3)[C@H]3C(=O)O[C@H](c4ccccc4)[C@H](c4ccccc4)N3[C@@H]2c2ccc(O)cc2)cc1`, the composite z-score was 0.186 in test [1]; 0.0585 in test [3]; -0.139 in test [4]; 0.566 in test [5]; 2.46 in test [6]; 0.624 in test [7]. In addition, the composite z-score in [8] was 1.29; in test [9] it was -0.0259; in test [10], 1.13; in test [11], 2.71; in [12], 1.23; in [13] it was 0.521. Also, the composite z-score worked out at 0.901 in [14]; 1.08 in [15]; 0.811 in test [16]; 0.767 in [18]; 0.947 in test [19]. The composite Z-score in test [2] was 0.658 (inactive). In addition, the z-score was -1.57 in [17] and 0.656 (inactive) in [20].
